# From PubChem
# BioA inh – BioA (M. tuberculosis) enzyme inhibition. purified M. tuberculosis BioA enzyme, plate reader. inhibition, % at 9.99 µM. 360,000 compounds, 0.096% hits. AID 602481; in the data active = inhibition above about 40%
# GDH-TPI counter-1 – inhibits GDH-TPI coupling enzymes, artifact for Mtb FBA screen; GDH-TPI coupled enzyme counterscreen, NADH absorbance; inhibition, % at 4.8 µM; 360,000 compounds, 1.2% hits; in the data active = inhibition above about 30%
# Rv3671c protease – inhibitors of M. tuberculosis serine protease Rv3671c; P9WHR9; inhibition, % at 5.96 µM; 320,000 compounds, 0.048% hits; in the data active = inhibition above about 38%;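 also: extracellular domain of Rv3671c used as enzyme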
# Target sequence (P9WHR9 whole entry, looked up, the tested form may be a part): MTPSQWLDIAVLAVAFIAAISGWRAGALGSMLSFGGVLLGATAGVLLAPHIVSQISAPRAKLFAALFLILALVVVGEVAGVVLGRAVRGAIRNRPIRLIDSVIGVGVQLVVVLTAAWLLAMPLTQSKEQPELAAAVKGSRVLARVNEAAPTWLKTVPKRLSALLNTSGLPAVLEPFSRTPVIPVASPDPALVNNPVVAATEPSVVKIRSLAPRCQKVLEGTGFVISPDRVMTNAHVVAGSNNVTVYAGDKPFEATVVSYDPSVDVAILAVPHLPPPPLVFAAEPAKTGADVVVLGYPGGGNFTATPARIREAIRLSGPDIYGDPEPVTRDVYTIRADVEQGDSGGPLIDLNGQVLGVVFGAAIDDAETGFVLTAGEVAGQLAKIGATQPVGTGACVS
# Mtb FBA inh – Mtb fructose-bisphosphate aldolase inhibition; 360,000 compounds, 2.3% hits; P9WQA3; inhibition, % at 1 µM; AID 588726; purified M. tuberculosis FBA, fluorescence read-out
# FadD28 binding – M. tuberculosis FadD28 bisubstrate binding inhibition; FadD28 bisubstrate probe binding, fluorescence polarization; inhibition, % at 12.5 µM; 360,000 compounds, 0.22% hits; AID 588549; in the data active = inhibition above about 8.5%, passing the limit was not always enough
# Mtb FBA confirm – confirmation of M. tuberculosis fructose-bisphosphate aldolase inhibitors; shares compounds with Mtb FBA inh; purified M. tuberculosis FBA, fluorescence read-out; inhibition, % at 1 µM; 5,600 compounds, 78% hits; AID 651616
# GDH-TPI counter-2 – counter-screen for M. tuberculosis FBA inhibitors: GDH-TPI coupled enzyme inhibition; inhibition, % at 1 µM; GDH-TPI coupled enzyme counterscreen, fluorescence; 5,600 compounds, 81% hits; AID 652141; shares compounds with Mtb FBA inh; in the data active = inhibition above about 10%
# Numbers stand for hits; n = inactive; x = no result given; + = active, no number. Only some compounds are listed: those with a hit (about 3% of all), similar ones and a draw of the others. Rule as the data show it, unless noted: active = inhibition above about 27%; inactive = the rest.
SMILES,BioA inh,GDH-TPI counter-1,Rv3671c protease,Mtb FBA inh,FadD28 binding,Mtb FBA confirm,GDH-TPI counter-2
O=[N+]([O-])c1ccc(N2CCOCC2)c([N+](=O)[O-])c1,n,n,x,n,n,x,x
Cc1cc2c(c(=O)n1CC1CCCO1)C(c1ccco1)C(C#N)=C(N)O2 (stereo unspecified),n,n,n,31.6,n,40.8,37.9
Cc1nc2c(=O)n(C)c(=O)n(C)c2nc1Cl,x,n,n,39,n,63,44
C[C@@H]1CN([C@@H](C)CO)C(=O)c2cc(NS(=O)(=O)c3cn(C)cn3)ccc2O[C@@H](C)CCCCO[C@@H]1CN(C)Cc1ccc(C(F)(F)F)cc1,n,x,x,x,x,x,x
Cc1ccc2nc(NCc3ccco3)c(C=NCc3ccco3)c(=O)n2c1,n,n,n,n,n,x,x
CCCc1cc(=O)oc2cc(C)cc(OC(C)C(=O)NCCCN3CCOCC3)c12 (stereo unspecified),n,n,n,79.8,n,n,n
Cc1noc(C)c1S(=O)(=O)N(C)C[C@H]1Oc2ccc(NS(=O)(=O)c3cn(C)cn3)cc2C(=O)N([C@H](C)CO)C[C@H]1C,n,x,x,x,x,x,x
CCc1cc2c(=O)c(-c3cnn(-c4ccccc4)c3)c(C)oc2c(CN2CCCCC2)c1O,n,n,n,41.2,n,+,+
O=C(C[C@@H]1C=C[C@@H](NS(=O)(=O)c2ccccc2)[C@H](CO)O1)NCc1ccc(Cl)c(Cl)c1,n,x,x,x,x,x,x
O=C(O)c1ccc(Nc2c3ccccc3nc3ccccc23)cc1,n,n,n,98,n,+,+
Cc1sc2nc(-c3ccccn3)[nH]c(=O)c2c1-c1ccccc1,n,n,n,31.4,n,46.4,37.4
Cc1noc(C)c1NC(=O)N[C@@H]1CC[C@H](CCNC(=O)C2CCOCC2)O[C@@H]1CO,n,x,x,x,x,x,x
COC(=O)C1=CO[C@H](C)[C@H]2CN3CC[C@@]4(C(=O)Nc5ccccc54)[C@@H]3C[C@H]12,n,n,n,n,n,x,x
Cc1nc(-c2cccs2)sc1C(=O)O,n,n,n,n,n,x,x
CCCCNc1c(-c2ccc(OC)c(SC(C)CC)c2)nc2cc(C)ccn12 (stereo unspecified),n,n,n,31,n,93,91
CN(C)CC(=O)Nc1ccc2c(c1)[C@@H]1C[C@@H](CC(=O)NC3CCCCC3)O[C@@H](CO)[C@@H]1O2,n,x,x,x,x,x,x
O=C(C[C@H]1CC[C@@H](NC(=O)CN2CCOCC2)[C@@H](CO)O1)NC1CCC1,n,x,x,x,x,x,x
Cc1cc2nc(-c3ccc(SCc4ccc(C(=O)O)cc4)nc3)[nH]c2cc1C,x,n,n,58.4,n,n,n
Cc1cc(=O)oc2cc(NC(=O)C(C)Oc3ccc(F)cc3)ccc12 (stereo unspecified),n,n,n,33,n,177,144
FC(F)(F)c1nc2nc(Cl)c(Cl)nc2n1CCCN1CCOCC1,n,n,x,47.6,n,+,+
Cc1ccc(S(=O)(=O)N2CCC(C(=O)NNC(=O)c3ccccc3O)CC2)cc1C,x,n,n,29.7,n,+,+
CS(=O)(=O)c1nc(-c2ccco2)cc(C(F)(F)F)n1,x,x,n,x,x,x,x
COc1cccc(/C=C/C(=O)OCC(=O)Nc2cccc(S(=O)(=O)NC3=NCCCCC3)c2)c1,n,n,n,35.5,n,n,n
Fc1cccc2sc(Nc3nc4ccccc4s3)nc12,n,n,n,32.2,n,193.4,133.5
O=C(Nc1nc(-c2ccccc2)cs1)c1ccccc1NS(=O)(=O)c1ccc(F)cc1,x,n,n,37,n,+,+
SMILES,BioA inh,GDH-TPI counter-1,Rv3671c protease,Mtb FBA inh,FadD28 binding,Mtb FBA confirm,GDH-TPI counter-2
Cn1c2ccc(F)cc2c2ncn(Cc3ccccn3)c(=O)c21,x,n,n,27.5,n,47.1,40.9
N#C/C(=C\c1ccc(Cl)cc1Cl)c1n[nH]c(Cn2cncn2)n1,n,n,n,36.2,n,+,164.8
CCc1cc2c(=O)c(-c3cnn(-c4ccccc4)c3)coc2c(CN2CCOCC2)c1O,x,n,n,n,n,x,x
O=C(CCN1CCCCC1)NCC[C@H]1CC[C@@H](NS(=O)(=O)c2cccc(F)c2)[C@@H](CO)O1,n,x,x,x,x,x,x
COCCn1nc2cc(C(=O)NCC34CC5CC(CC(C5)C3)C4)ccc2c1OC,n,n,n,43,n,+,+
Cc1cccc(S(=O)(=O)N2CCCCN3[C@H](C2)[C@@H](c2ccc(C#C[C@H](C)O)cc2)[C@@H]3CO)c1,n,x,x,x,x,x,x
Cc1cccn2c(=O)c3cc(C#N)c(=NC(=O)c4cccs4)n(CC(C)C)c3nc12,x,n,n,35,n,+,190
CCCCNc1c(-c2ccc(SC(C)CC)cc2)nc2ccccn12 (stereo unspecified),n,n,n,57,n,83,72
CCCCn1c(O)c(/C=N/N2CCCCC2c2cccnc2)c(=O)[nH]c1=S (stereo unspecified),n,n,n,n,n,x,x
CC(=O)N(C)C[C@@H]1Oc2ncc(C3=CCCC3)cc2C(=O)N([C@@H](C)CO)C[C@@H]1C,n,x,x,x,x,x,x
COc1ccc(-c2cc(=O)c3cc(C)ccc3[nH]2)cc1,n,n,n,n,n,x,x
CC(=O)c1sc2nc(SCC(=O)NCCc3ccccc3)[nH]c(=O)c2c1C,n,53,n,29,n,77,73
CC(C)CC(=O)Nc1cccc(-c2nc3ncccc3o2)c1,n,n,n,32,n,n,n
CCS(=O)(=O)N1CCCCN2[C@@H](CO)[C@@H](c3ccc(-c4ccccc4F)cc3)[C@@H]2C1,n,x,x,x,x,x,x
C[C@@H]1CN([C@@H](C)CO)C(=O)c2cccc(NC(=O)Nc3ccc4c(c3)OCO4)c2O[C@@H]1CN(C)C(=O)NC1CCCCC1,n,x,x,x,x,x,x
CC(C)NC(=O)N(C)C[C@@H]1Oc2ccc(NC(=O)Nc3ccc(F)cc3)cc2CC(=O)N([C@H](C)CO)C[C@@H]1C,n,x,x,x,x,x,x
C=CCc1cc(/C=C2/NC(=S)NC2=O)cc(OC)c1O,x,n,n,n,n,x,x
CC1(C(=O)Nc2cccnc2)Cc2c(-c3ccc4c(c3)OCO4)ccnc2O1 (stereo unspecified),n,n,x,37,n,43,30
CCOc1ccccc1Oc1coc2cc(O)ccc2c1=O,n,n,n,52.6,n,40.6,26.2
C[C@@H]1CN([C@H](C)CO)C(=O)c2cccc(NC(=O)c3ccc(-c4nccs4)cc3)c2O[C@@H]1CN(C)C(=O)Nc1ccc2c(c1)OCO2,n,x,x,x,x,x,x
CN(C(=O)COC(=O)CCCN1C(=O)c2cccc3cccc(c23)C1=O)C1CCS(=O)(=O)C1 (stereo unspecified),n,n,n,29,n,144,100
Cc1nc(-c2ccccc2)sc1-c1ccn[nH]1,n,n,n,110,n,33,24
O=C(CCN1C(=O)/C(=C\c2ccccc2)SC1=S)Nc1ccc(C(=O)O)cc1,n,n,n,n,n,x,x
CCOC(=O)c1n[nH]n2c1nc(=O)c1ccccc12,n,n,x,33,n,116,108
Cc1nc(NS(=O)(=O)c2ccccc2)sc1C(=O)NNS(=O)(=O)c1ccccc1,n,n,n,n,n,x,x
